Screen size: about 420,000 compounds; about 64,000 (15%) were called active. Another 27% or so got no clear call; they are omitted. These entries were drawn from the full list. Values without a mark were called inactive. Calls come from the whole dose curve; as a rule, active = well fitted inhibition curve with a large enough effect; inconclusive = small, poorly fitted or top-dose-only effect; inactive = flat fitted curve, though single readings scatter.
Assay: qHTS for Inhibitors of human tyrosyl-DNA phosphodiesterase 1 (TDP1): qHTS in cells in absence of CPT; note: nearly all actives have a fitted effect of over 55% in size
Conditions: DT40 Tdp1-/- hTDP1 cells, no CPT, ATP luminescence, 48 h; activity change, negative = growth inhibition: at 46.2 µM (top of the series)
Summary of the method: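 Chicken DT40 Tdp1-/- cells complemented with human TDP1, screened without camptothecin (DMSO vehicle only), 400 cells/well. Compounds pin-transferred, cells incubated at 37 °C for at least 48 hr. Growth read as ATP-dependent luminescence (CellTiter-Glo, 30 min at RT).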
% is set by controls: 0 for no effect and ±100 for the full control effect; potency is the fitted concentration of half-maximal effect.

| Structure (SMILES) | activity change, negative = growth inhibition | Potency |
| --- | --- | --- |
| CCOC(=O)C1(CCOC)CCN(Cc2ccc(C(=O)OC)cc2)CC1 | -24.2% |  |
| O=C1CCCCN1CCCC(=O)N1CCCC(Nc2ccc(F)cc2)C1 (stereo not drawn) | -24.8% |  |
| Cc1sc2nc(SCC(N)=O)n(C)c(=O)c2c1C | -15.2% |  |
| O=C(CSc1n[nH]c(=O)n1-c1ccccc1)Nc1ccccc1C(F)(F)F | 10.9% |  |
| Cc1cc([N+](=O)[O-])nn1CCCC(=O)Nc1cccnc1Cl | 2.23% |  |
| O=C(/C=C/c1ccc(F)cc1)Nc1cccc(S(=O)(=O)Nc2cccc(C(F)(F)F)c2)c1 |  | 8.2 µM (active) |
| COC(=O)C1=C(C(=O)OC)C(c2cc([N+](=O)[O-])ccc2O)c2sc(=O)[nH]c2S1 (stereo not drawn) | 3.48% |  |
| CC(=O)Nc1ccc(S(=O)(=O)N(CCc2ccccc2)CC(=O)N/N=C/c2ccc(C(=O)O)cc2)cc1 | -16.1% |  |
| Cc1ccc2c(c1)N(CC(=O)N1CCC(O)CC1)C(=O)CO2 | 8.57% |  |
| COC(=O)CSc1nccc(-c2cccs2)n1 | -0.533% |  |
| Cc1cc(/C=N/n2cnnc2)c(C)n1-c1cccc(C(=O)O)c1 | -0.81% |  |
| O=C(NCCCN1CCCCCC1)C1CC(=O)N(C2CCCC2)C1 (stereo not drawn) | -3.95% |  |
| CCCCN1CC(c2nc3ccccc3n2CCCCOc2ccc(C)cc2C)CC1=O (stereo not drawn) |  | 5.8 µM (active) |
| Cc1nn(-c2ccccc2)c(C)c1/C=C/C(=O)OC(C)C(N)=O (stereo not drawn) | -4.84% |  |
| CCc1nnc(NC(=O)C2CCN(C(=O)c3ccccc3C)CC2)s1 | 6.29% |  |
| Cc1c(Cl)c([N+](=O)[O-])nn1CC(=O)NCC1CCCO1 (stereo not drawn) | 7.74% |  |
| CCOc1ccc(-c2ccc(SCC(=O)N3CCOCC3)nn2)cc1 | 2.68% |  |
| COc1ccccc1CNC(=O)CNC(=O)c1cn(-c2ccccc2OC)c(=O)c2ccccc12 | -18.7% |  |
| O=C(CCC(=O)N1CC2CCCN2c2ccccc21)NCc1ccccc1Cl (stereo not drawn) |  | 16.4 µM (active) |
| COc1ccc(NC(=O)[C@H](NC(=O)[C@@H]2Cc3ccccc3CN2)c2ccccc2)cc1 | 8.27% |  |
| Cc1cc(N2CCN(c3ccc(F)cc3)CC2)n2ncnc2n1 |  | 16.4 µM (active) |
| O=C(NCCCN1CCOCC1)c1ccc([N+](=O)[O-])cc1[N+](=O)[O-] | -13.5% |  |
| COc1ccc(N=C2SC(C(=O)Nc3ccc(F)cc3)CC(=O)N2C)cc1 (stereo not drawn) | -4.58% |  |
| CC(=O)Nc1ccc(C(=O)NNC(=O)CCCCC(=O)NNC(=O)c2ccc(NC(C)=O)cc2)cc1 | -26.2% |  |
| O=C(Nc1cccc2cccnc12)c1cccc(N2C(=O)CCC2=O)c1 | -26.4% |  |
| COc1cc(C(=O)N2CCN(C)CC2)cc(OC)c1OC | 9.62% |  |
| NS(=O)(=O)c1ccc2nc(NC(=O)C3=COCCO3)sc2c1 | 6.91% |  |

| Structure (SMILES) | activity change, negative = growth inhibition | Potency |
| --- | --- | --- |
| O=C(O)CCC(=O)N(Cc1cccs1)Cc1cccs1 | -8.37% |  |
| COc1ccccc1C(=O)COC(=O)COc1ccc(C#N)cc1 | 5.36% |  |
| CC(C)C[C@H](NC(=O)N1CCn2c1nc1ccccc12)C(=O)NC1CC1 | 17.7% |  |
| CC1Cc2cc(/C(O)=C3\C(=O)C(=O)N(CCN4CCOCC4)C3c3ccccc3F)ccc2O1 (stereo not drawn) | 1.69% |  |
| Cc1ccc(N/N=C2\COC(C)(C)CC2=O)cc1 | 3.82% |  |
| CN(Cc1ccccc1)C(=O)CCNC(=O)Cn1cnc2ccccc2c1=O | -15.3% |  |
| CCc1cccc(CC)c1NC(=O)COc1ccccc1C(=O)c1cc(C#N)c(=O)n(C2CCCCC2)c1 |  | 16.4 µM (active) |
| Cc1ccccc1C(=O)N1CCC(C(=O)Nc2ccc(S(=O)(=O)N(C)C(C)C)cc2)CC1 |  | 20.6 µM (active) |
| O=C(Cc1ccc(Cl)c(Cl)c1)Nc1ccc(SC(F)F)cc1 | -118% |  |
| COC(=O)c1sc(C(F)(F)F)c(-c2ccccc2)c1S(=O)(=O)N(C)C | -2.69% |  |
| N#Cc1ccc(-c2cccs2)nc1SCc1ccc(Br)cc1 | -9.03% |  |
| CCOC(=O)C1CCCN(C(=O)c2ccc3c(c2)sc2nc(-c4ccc(CC)cc4)cn23)C1 (stereo not drawn) |  | 5.17 µM (active) |
| Cn1cccc1C(C#N)c1ccccc1C#N (stereo not drawn) | -0.548% |  |
| CCOCCCNC(=O)C(NC(=O)CNC(=O)c1ccccc1)c1ccc(OC)cc1 (stereo not drawn) | 4.34% |  |
| CCS(=O)(=O)C1=NSC2=NC(=O)/C(=C\c3ccc(OS(=O)(=O)c4ccccc4)cc3)C(=N)N21 | -23.1% |  |
| O=P(O)(CP(=O)(c1ccccc1)c1ccccc1)c1ccccc1O | 5.16% |  |
| COCCn1c(C)cc(C2=NNC(=Nc3ccc(F)cc3)SC2)c1C |  | 14.6 µM (active) |
| CCN(C(=O)CSc1nnc(-c2ccncc2)o1)c1ccccc1 | -1.26% |  |
| CCCC(O)(c1ccc(OC)cc1)C(CN(C)C)c1ccccc1 (stereo not drawn) | -8.8% |  |
| O=C(NCC(c1ccco1)N1CCc2ccccc21)c1cccc(F)c1 (stereo not drawn) |  | 11.6 µM (active) |
| COc1ccc(-c2ccc3c(c2)[C@@H]2C[C@H](N(C)S(=O)(=O)c4ccccc4)[C@H]([C@H](C)O)C(=O)N2CC3)cc1 |  | 16.4 µM (active) |
| COC(=O)C1C(=O)NCC1c1ccc(C)cc1 (stereo not drawn) | -5.08% |  |
| COc1ccc(/C(N)=N/OC(=O)CCCc2ccccc2)cc1 | -6.16% |  |
| CCOC(=O)N1CCN(C(=O)c2cnc3n(c2=O)CCS3)CC1 | -12.4% |  |
| CCOc1ccc(-n2c(SCC(=O)NC3CCS(=O)(=O)C3)nnc2-c2cccnc2)cc1 (stereo not drawn) |  | inactive |
| Cc1onc(-c2ccc(Cl)cc2)c1-c1ccnn1S(=O)(=O)c1ccc(Cl)cc1 |  | 16.4 µM (active) |

From PubChem BioAssay AID686978 (National Center for Advancing Translational Sciences (NCATS), 2013)
